Compounds without any hit were thinned out: in the full panel of roughly 83,000, 20% have a hit.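 Cells were grown in 96-well plates and exposed to the test compound at a single concentration for 48 hours; results are reported as percent growth, with values below 10 considered active.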 Unmarked numbers belong to inactive results. Calls of active or inactive are those of the source.
Key:
Test in all cases: NCI-60 one-dose screen, 48 h (100 = growth as untreated, 0 = no growth, -100 = all killed)
Details in all cases: 10 µM unless noted
T-47D breast = tested on: T-47D breast
BT-549 breast = tested on: BT-549 breast
MDA-MB-435 melanoma = tested on: MDA-MB-435 melanoma
SW-620 colon = tested on: SW-620 colon
MCF7 breast = tested on: MCF7 breast
HCT-116 colon = tested on: HCT-116 colon
HCC-2998 colon = tested on: HCC-2998 colon
KM12 colon = tested on: KM12 colon

| SMILES | growth (T-47D breast) | growth (BT-549 breast) | growth (MDA-MB-435 melanoma) | growth (SW-620 colon) | growth (MCF7 breast) | growth (HCT-116 colon) | growth (HCC-2998 colon) | growth (KM12 colon) |
| --- | --- | --- | --- | --- | --- | --- | --- | --- |
| O=C1Nc2cc(Cl)ccc2/C1=C\c1ccc(OCc2ccccc2)cc1 | 95.7% | 101% | 99.4% | 99.4% | 61.6% | 97.7% | 102% | 95.1% |
| O=C(Nc1cccc(Cl)c1)Nc1nc2cc([N+](=O)[O-])ccc2o1 | 15.4% | 67.1% | 40.9% | 22.3% | 36.8% | 26.8% | 39% | 26.5% |
| Cn1ncc2ncc(-c3ccc4ncc(C#N)c(N5CCc6cc(F)c(Cl)cc65)c4c3)cc21 | 5.2% (active) | 37.4% | 27.1% | 54.4% | 9.79% (active) | 53.1% | 46.4% | 52.5% |
| O=C1Nc2ccccc2/C1=N\c1nnc(-c2ccccc2)o1 | 77.9% | 105% | 102% | 95.3% | 66.3% | 103% | 111% | 96.7% |
| Oc1[nH]c2ccc(Cl)cc2c1N=Nc1nc(N=Nc2c(O)[nH]c3ccc(Cl)cc23)nc(N2CCOCC2)n1 | 29.3% | -6.36% (active) | 63.5% | 74.3% | 43.1% | 45.4% | 75.5% | 81.2% |
| O=c1c2cc(-c3ccc(F)cc3F)ccc2n(Nc2ccccc2)c(=O)n1-c1cccc(C(F)(F)F)c1 | 8.44% (active) | 3.91% (active) | 5.62% (active) | 16% | 4.02% (active) | 7.14% (active) | 14.7% | 11.4% |
| CC(C)=CCC[C@](C)(O)[C@H]1CC[C@]2(C)[C@@H]1CC[C@@H]1[C@@]3(C)CC[C@H](N)C(C)(C)[C@@H]3CC[C@]12C | 107% | 98.8% | 94.2% | 8.73% (active) | 3.07% (active) | -28.2% (active) | 63.3% | 48.9% |
| Cn1c(SCC(=O)c2ccc(Br)cc2)nc2ccccc2c1=O | 78.4% | 98.9% | 103% | 102% | 51.7% | 86.1% | 108% | 98.7% |
| CC1=C(C)C(=O)C(Nc2cccc(C(F)(F)F)c2)=C(Br)C1=O | 17.6% | 110% | 103% | 48.7% | 52.3% | 20% | 108% | 90.7% |
| COC(=O)CCCNCCCn1ccc2cc(NCc3cccc(-c4ccccc4)c3C)ccc21 | 58% | 90.2% | 70.9% | 66.5% | 56.9% | 53% | 90.2% | 85.9% |
| N#Cc1cnc2ccc(-c3cnc4n[nH]nc4c3)cc2c1N1CCc2cc(F)c(Cl)cc21 | 1.2% (active) | 3.78% (active) | 19.5% | 26.8% | 8.34% (active) | 23.7% | 22.5% | 17.4% |
| COc1ccc2[nH]cc(-c3nn4cc(-c5ccncc5)nc4s3)c2c1 | 7.81% (active) | 74.8% | 90.2% | 66.3% | 11.2% | 52.8% | 81.4% | 64.1% |
| CN1CCN(c2ccc(Nc3nc(NCCNC(=O)c4ccc(F)cc4)c4sccc4n3)cc2)CC1 | 18.2% | 56.1% | 46.9% | 75.2% | 41% | 22% | 70.4% | 65.4% |
| O=C1/C(=C/C=C/c2ccco2)SC(=S)N1Cc1ccccc1 | 75.6% | 110% | 92.7% | 94.2% | 28.4% | 91% | 99.7% | 78.6% |
| CCOC(=O)c1cnc2c(-c3ccc(Cl)c(Cl)c3)cnn2c1 | 86.2% | 26.5% | -20.3% (active) | 42.3% | 82.8% | 62.7% | 85% | 57.5% |
| COc1ccccc1/C=C/C(=O)c1nnn(-c2ccc(F)cc2)c1C | 54.9% | 62% | 23.4% | 19.9% | 7.51% (active) | 10.7% | 81.3% | 32.6% |
| C(=N\Nc1nc(N/N=C/c2ccc3c(c2)OCO3)nc(N2CCCCC2)n1)/c1ccc2c(c1)OCO2 | 87.2% | 122% | 98.5% | 82.4% | 54.8% | 47.9% | 83.8% | 86.2% |
| OCC(Nc1ncnc2ccc(-c3cnc4cnccn34)cc12)c1ccccc1 (stereo not given) | 28.4% | 76.2% | 90% | 105% | 60.9% | 79.3% | 82.9% | 80.9% |
| COc1ccc(/C=N/NC(=O)c2c(N)nn(C)c2Nc2ccccc2)cc1 | 42.4% | 14% | -31% (active) | 16% | 17.6% | 15% | 59.2% | 27.8% |
| CCS(=O)(=O)Nc1ccc(C(=O)CC2(O)C(=O)Nc3ccccc32)cc1 (stereo not given) | 89.1% | 116% | 108% | 103% | 92.3% | 104% | 100% | 101% |
| N#C/C(=C\c1ccc(-c2ccc(Cl)cc2)o1)C(=O)Nc1ncc(Cc2ccc(Br)cc2)s1 | 18.7% | 24.7% | 11.3% | -40% (active) | 30.5% | -33% (active) | 62.4% | 9.51% (active) |
| COc1cc(-c2nc(-c3ccccc3)[nH]c2-c2ccnc(NCCCNS(=O)(=O)c3ccc(C)cc3)n2)ccc1F | 57.3% | 119% | 68.5% | 108% | 65.4% | 72.3% | 153% | 90.1% |
| COc1cccc(N2CCN(C3=C(Cl)C(=O)c4ncccc4C3=O)CC2)c1 | -48.1% (active) | 105% | 3.36% (active) | 14.3% | 19.1% | 1.4% (active) | 106% | 94.5% |
| COc1ccc2c(c1)C=CC1(O2)Oc2ccc(OC)cc2C=C1C (stereo not given) | 45% | 26.5% | -35.3% (active) | 29.8% | 12.1% | 12.4% | 24.1% | 27.9% |
| COc1cc2cc(Oc3ccc(NC(=O)c4cc(C(F)(F)F)cc(C(F)(F)F)c4)cc3)c(C)nc2cc1OCCN1CCOCC1 | 84.7% | 71.4% | 65.4% | 97.2% | 26.4% | 11.9% | 113% | 73.5% |
| CCCCOc1ccc(S(=O)(=O)N2CCN(c3nc(C)cc(N4CCOCC4)n3)CC2)cc1 | 55.9% | -6.76% (active) | 6.06% (active) | 28.9% | 76.9% | -1.17% (active) | 33% | 4.03% (active) |
| Cc1csc(/N=C(N)/N=C(\N)c2cccnc2)n1 | 85.5% | 77.6% | 6% (active) | 53.2% | 82.1% | 55.1% | 90.2% | 48.8% |
| C[C@@H]1OCC2(CCN(c3cnc(C(=O)Nc4cc(F)cc5cccnc45)cn3)CC2)[C@@H]1N | 37.1% | 90.1% | 82.9% | 12.5% | 2.1% (active) | 15.7% | 84.3% | 83.7% |
| Cc1ccc(S(=O)(=O)c2nc(-c3ccc(F)cc3)oc2S(C)(=O)=O)cc1 | 60.8% | 43% | 77.2% | -66.3% (active) | 33.6% | 36.3% | 102% | 103% |
| Clc1ccc2[nH]cc(-c3nn4cc(-c5ccncc5)nc4s3)c2c1 | 6.38% (active) | -54.3% (active) | 51% | 50.7% | 24.2% | 10.8% | 85.3% | 47.7% |
